According to PubChem BioAssay (NCI):
This is part of a sample that, as a whole, favours compounds with a hit. Of some 83,000 tested, about 20% had one in any assay.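 Negative percent growth values reflect cell death: -40 means 40% of the cells present at the start died, and -100 means all died.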 A number with no mark means an inactive call. Active and inactive are the calls of the source. How the source made its calls: active means growth percent below 10; inactive means the rest.

How the values were obtained:
Experiment in all cases: NCI-60 one-dose screen, 48 h (100 = growth as untreated, 0 = no growth, -100 = all killed)
Conditions in all cases: 10 µM unless noted
NCI-H23 lung = tested on: NCI-H23 lung
NCI-H226 lung = tested on: NCI-H226 lung
NCI-H322M lung = tested on: NCI-H322M lung
HOP-62 NSCLC = tested on: HOP-62 NSCLC
NCI-H460 lung = tested on: NCI-H460 lung
HOP-92 NSCLC = tested on: HOP-92 NSCLC
NCI-H522 lung = tested on: NCI-H522 lung
A549/ATCC NSCLC = tested on: A549/ATCC NSCLC
786-0 renal = tested on: 786-0 renal
COLO 205 colon = tested on: COLO 205 colon

Compound | growth (NCI-H23 lung) | growth (NCI-H226 lung) | growth (NCI-H322M lung) | growth (HOP-62 NSCLC) | growth (NCI-H460 lung) | growth (HOP-92 NSCLC) | growth (NCI-H522 lung) | growth (A549/ATCC NSCLC) | growth (786-0 renal) | growth (COLO 205 colon)
CN1CCN(CC(=O)Nc2ccc(-c3nc4ccccc4s3)cc2)CC1 | 82.2% | 96.2% | 77.9% | 87.3% | 84.7% | 35.7% | 58.9% | 88.6% | 78.7% | 39.7%
COC(=O)C1=C(C(=O)OC)C23C=C(C)C1C2=C(C)C1(CC1)[C@@](C)(O)C3=O (stereo not given in full) | -20.9% (active) | -34.8% (active) | -9.66% (active) | -21.7% (active) | 0.847% (active) | -19.3% (active) | -11% (active) | 1.39% (active) | -20.6% (active) | -51.9% (active)
CCN1/C(=C/C=C/c2n(-c3ccccc3)c3ccc(-c4nc5ccccc5s4)cc3[n+]2CC)N(c2ccccc2)c2ccc(-c3nc4ccccc4s3)cc21 | -0.899% (active) | 0.213% (active) | 14.5% | -7.25% (active) | -1.59% (active) | 1.91% (active) | -0.409% (active) | 3.13% (active) | 3.99% (active) | -5.05% (active)
CCc1cnn2c(NCc3ccc[n+]([O-])c3)cc(N3CCCC[C@H]3CCO)nc12 | -23.3% (active) | -6.42% (active) | -0.876% (active) | -33.2% (active) | 1.82% (active) | -20.2% (active) | -42.2% (active) | -13.4% (active) | 7.96% (active) | -62.5% (active)
CCOc1cc2ncc(C#N)c(Nc3ccc(F)c(Cl)c3)c2cc1NC(=O)/C=C/CN(C)C | -28.5% (active) | -56.5% (active) | 0.98% (active) | -27.7% (active) | -44% (active) | -30% (active) | -57.5% (active) | -30.6% (active) | -68.5% (active) | -83.2% (active)
CNc1ncc2cc(-c3cc(NC(=O)NCCC(C)(C)C)c(F)cc3C)c(C)nc2n1 | 12.8% | 33.1% | 4.99% (active) | 5.28% (active) | 21.3% | -44.3% (active) | -5.5% (active) | 12.2% | 29.8% | -34.5% (active)
CCN1CCN(c2nc(C)cc(N(CCCNc3ccnc4cc(Cl)ccc34)Cc3ccc4c(c3)OCO4)n2)CC1 | 46% | 61% | -11.1% (active) | -42.1% (active) | -6.13% (active) | -33.9% (active) | -43.1% (active) | 5.33% (active) | -85.8% (active) | -78.6% (active)
C[C@@H]1COCCN1c1cc(C2([S@](C)(=N)=O)CC2)nc(-c2ccnc3[nH]ccc23)n1 | -1.16% (active) | 39.5% | 3.93% (active) | 8.86% (active) | 9.37% (active) | 23% | 30.9% | 8.97% (active) | 2.08% (active) | 42.3%
COc1ccc(-c2nocc2-c2cc(OC)c(OC)c(OC)c2)cc1 | 19.2% | 58.8% | 44.6% | 29.6% | 8.8% (active) | 76% | -5.37% (active) | 25.4% | 43.9% | -12.4% (active)
CC(=O)CC1CCCC1c1ccc2ccccc2c1 (stereo not given) | 96.3% | 95.2% | 96.2% | 96.6% | 101% | 99.7% | 93.5% | 95.6% | 101% | 99.4%
C=CC(=O)N(C)[C@H]1C[C@H]2OC(C)(C1OC)n1c3ccccc3c3c4c(c5c6ccccc6n2c5c31)C(=O)NC4 (stereo not given in full) | 4.64% (active) | -60.7% (active) | 6.29% (active) | -15.4% (active) | 1.35% (active) | -21.8% (active) | -54.5% (active) | 9.49% (active) | -74.2% (active) | -75.3% (active)
COc1ccc2c(CCCCC(c3ccccc3)c3ccccc3)c3[n+](cc2c1OC)CCc1cc2c(cc1-3)OCO2 | -66.5% (active) | -55% (active) | 11.1% | -42.7% (active) | -83% (active) | -72.7% (active) | -57.5% (active) | -22.5% (active) | -75.8% (active) | -77.3% (active)
C/C(=C(/c1ccc(Cl)cc1)c1ccc(OCCN2CCCCCC2)cc1)c1ccccc1 | 74.9% | 95.8% | 93.2% | 90.3% | 76.3% | 82.6% | 72.9% | 67.8% | 82% | 15.9%
